Screens: PubChem BioAssay, several laboratories
MEX-5 binding: C. elegans MEX-5 TCR-2 RNA binding activity. Q9XUB2. AID 1832. activity score (negative = inhibition of binding), % at 10 µM. hit rate 0.38% among 300,000. MEX-5/FITC-TCR2 RNA binding, fluorescence polarization; active compounds read low;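 active = inhibition past about -25% in most replicates, and total fluorescence under double the plate's negative control median, limit read from the data; inconclusive = replicates evenly split on the limit, or fluorescence at least double controls; inactive = too little inhibition in most replicates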;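 note: 0% = DMSO and -100% = 5 µM competing unlabeled TCR2 RNA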
Target sequence (Q9XUB2 whole entry, looked up): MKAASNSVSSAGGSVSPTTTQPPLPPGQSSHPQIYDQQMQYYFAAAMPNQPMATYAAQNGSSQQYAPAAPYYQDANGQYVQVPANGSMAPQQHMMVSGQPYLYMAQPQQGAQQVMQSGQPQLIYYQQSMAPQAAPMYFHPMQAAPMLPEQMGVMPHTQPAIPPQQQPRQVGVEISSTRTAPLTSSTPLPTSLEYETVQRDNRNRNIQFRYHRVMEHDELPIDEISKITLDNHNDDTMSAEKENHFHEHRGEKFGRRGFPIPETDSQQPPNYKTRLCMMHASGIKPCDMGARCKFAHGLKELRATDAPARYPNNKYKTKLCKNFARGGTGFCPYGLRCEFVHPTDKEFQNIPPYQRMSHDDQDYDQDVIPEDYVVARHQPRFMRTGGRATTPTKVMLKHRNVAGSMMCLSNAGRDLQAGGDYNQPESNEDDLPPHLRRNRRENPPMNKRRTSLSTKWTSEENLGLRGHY
GLD-1 RNA inh: GLD-1-TGE RNA interaction inhibition (C. elegans); hit rate 0.44% among 320,000; Q17339; inhibition, % at 5.96 µM; purified GLD-1 + fluorescein TGE RNA, fluorescence polarization;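 active = percent inhibition above a per-plate cutoff, the plate mean of test compounds plus 3 SD, cut at about 30% in these data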;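 note: 0% = DMSO wells with GLD-1 and probe and 100% = wells lacking GLD-1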
BCLXL inh: Bcl-xL (human) inhibition | Q07817 | GST-Bcl-xL / FITC-Bim BH3 peptide fluorescence polarization | inhibition, % at 10.9 µM | hit rate 0.7% among 320,000 | AID 2129;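 active = inhibition above the mean of all tested compounds plus 3 SD, cutoff set per campaign, cut at about 30% in these data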;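 note: 0% = DMSO wells and 100% = unlabeled Bim-BH3 peptide competitor; inhibitors lower millipolarization by displacing the labeled peptide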
MCL1 BIM primary: inhibitors of human MCL1 binding to BIM-BH3 peptide. inhibition, % at 10.9 µM. hit rate 0.68% among 320,000. GST-MCL1 / FITC-Bim-BH3 fluorescence polarization. Q07820;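 active = inhibition above the mean inhibition of all tested compounds plus 3 SD, set per campaign, cut at about 40% in these data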;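 note: 0% = DMSO wells and 100% = unlabeled Bim-BH3 peptide control; higher means more loss of mP so more displacement of Bim peptide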
eLon inh: inhibits E. coli Lon protease; P0A9M0; purified E. coli Lon protease, fluorescence polarization; inhibition, % at 7.94 µM; hit rate 0.42% among 360,000; in the data active = inhibition above about 13%, passing the limit was not always enough;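 note: 0% = enzyme with probe and DMSO and 100% = no enzyme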
An asterisk follows results filed as active. Hits are enriched below; roughly 1.4% of the tested compounds scored in any of these assays.

How did COCc1ccc(C(=O)N2CCCC(Nc3ccc4c(c3)OCCO4)C2)o1 (configuration not stated) do in these assays?
MEX-5 binding: -1; GLD-1 RNA inh: 1; BCLXL inh: 5; MCL1 BIM primary: 11; eLon inh: -1

How did CCCCNC(=O)CC1Nc2ccccc2NC1=O (configuration not stated) do in these assays?
MEX-5 binding: -12; GLD-1 RNA inh: 30; BCLXL inh: 32*; MCL1 BIM primary: 28; eLon inh: 5

Results for CC1CCCN(c2nc3ccccc3nc2C(C#N)S(=O)(=O)c2cccs2)C1 (configuration not stated) ?
MEX-5 binding: -50*; GLD-1 RNA inh: 9; BCLXL inh: 22; MCL1 BIM primary: 18; eLon inh: -10

What do the screens show for `CCn1nc(NC(=O)CC(C)C)c2cc3cccc(C)c3nc21`?
MEX-5 binding: 0; GLD-1 RNA inh: 7; BCLXL inh: 137*; MCL1 BIM primary: 1; eLon inh: -3

How did O=C(C=Cc1cccc(O)c1)c1ccccc1O do in these assays?
eLon inh: -5

How did O=C(O)CCCCCN1C(=O)C(O)=C(C(=O)/C=C/c2ccccc2)C1c1ccccc1[N+](=O)[O-] (configuration not stated) do in these assays?
MEX-5 binding: -40*; GLD-1 RNA inh: -2; BCLXL inh: 10; MCL1 BIM primary: 4; eLon inh: 4

How did COC(=O)C1C(O)CCC2CN3CCc4c([nH]c5ccccc45)C3CC21 (configuration not stated) do in these assays?
MEX-5 binding: -15; GLD-1 RNA inh: 16; BCLXL inh: 37*; MCL1 BIM primary: 42*; eLon inh: 1

Results for COC/C=C/C1=CC2=CC(=O)C(C)(O)C(=O)C2=CO1 (configuration not stated) ?
MEX-5 binding: -47*; GLD-1 RNA inh: 3; BCLXL inh: 13; MCL1 BIM primary: 64*

Results for COc1ccc(C(=O)NC(=S)Nc2cccnc2)cc1Cl ?
MEX-5 binding: -2; GLD-1 RNA inh: 52*; BCLXL inh: 12; MCL1 BIM primary: 15; eLon inh: 15

What do the screens show for `COc1ccc(-n2c(O)c(/C=N/NS(=O)(=O)c3ccc(C)c([N+](=O)[O-])c3)c3ccccc3c2=O)cc1OC`?
MEX-5 binding: 7; GLD-1 RNA inh: -33; BCLXL inh: 41*; MCL1 BIM primary: -96; eLon inh: -166

How did O=C1COc2ccc(N3C(=O)C=CC3=O)cc2N1 do in these assays?
MEX-5 binding: -4; GLD-1 RNA inh: 5; BCLXL inh: 5; MCL1 BIM primary: 6

Results for COc1ccc(C(NC(=O)c2cccnc2)c2cc(Cl)c3cccnc3c2O)cc1OC (configuration not stated) ?
MEX-5 binding: -1; GLD-1 RNA inh: 0; BCLXL inh: 18; MCL1 BIM primary: 22; eLon inh: 35*

What do the screens show for `Cc1cc([N+](=O)[O-])ccc1-c1ccc(/C=N/NC(=O)c2ccc(Br)o2)o1`?
MEX-5 binding: -58*; GLD-1 RNA inh: 1; BCLXL inh: 15; MCL1 BIM primary: 16; eLon inh: -25

How did Fc1ccc(Br)cc1C1C=C(c2ccc(Br)s2)Nc2ncnn21 (configuration not stated) do in these assays?
MEX-5 binding: -2; GLD-1 RNA inh: 19; BCLXL inh: 38*; MCL1 BIM primary: -2; eLon inh: -23

What do the screens show for `CCN1C(=O)/C(=C2/C=Cc3cc(C)ccc3N2CC)N(C)C1=S`?
MEX-5 binding: -2; GLD-1 RNA inh: -2; BCLXL inh: -6; MCL1 BIM primary: 9; eLon inh: 4

How did COC(=O)c1cc2c(-c3ccccc3)c(C)c3ccccn3c-2c1C(=O)OC do in these assays?
MEX-5 binding: -4; GLD-1 RNA inh: 63*; BCLXL inh: 47*; MCL1 BIM primary: 43*; eLon inh: 1

How did COc1ccc2cc(N=Cc3nc(-c4ccc(C)cc4)oc3O)cnc2c1 do in these assays?
MEX-5 binding: -47*; GLD-1 RNA inh: -2; BCLXL inh: 4; MCL1 BIM primary: 4; eLon inh: -2

Results for Cn1cccc1/C=N/NC(=O)c1cccc(OC(F)(F)C(F)F)c1 ?
MEX-5 binding: 2; GLD-1 RNA inh: 2; BCLXL inh: 1; MCL1 BIM primary: -2; eLon inh: 0

How did O=C(CSc1nc(COc2ccccc2)nc2ccccc12)NC1CCCC1 do in these assays?
MEX-5 binding: -3; GLD-1 RNA inh: 6; BCLXL inh: 6; MCL1 BIM primary: 8; eLon inh: -9

Results for O=C(O)c1ccc(N=Nc2c(O)[nH]c3ccc(Br)cc23)cc1 ?
MEX-5 binding: -8; GLD-1 RNA inh: -3; BCLXL inh: 1; MCL1 BIM primary: -6; eLon inh: -2

What do the screens show for `O=C1C2C3C=CC(C4CC34)C2C(=O)N1/N=C/c1ccc(-c2ccc(Cl)cc2[N+](=O)[O-])o1` (configuration not stated)?
MEX-5 binding: 2; GLD-1 RNA inh: 15; BCLXL inh: 16; MCL1 BIM primary: 18; eLon inh: 5

What do the screens show for `CCN1C(=C(C#N)C#N)C=Cc2cc(C)ccc21`?
MEX-5 binding: 0; GLD-1 RNA inh: 41*; BCLXL inh: 25; MCL1 BIM primary: 18; eLon inh: -2

How did COc1ccc(C2C(C(=O)c3ccco3)=C(O)C(=O)N2c2nnc(C)s2)cc1 (configuration not stated) do in these assays?
MEX-5 binding: -6; GLD-1 RNA inh: 24; BCLXL inh: 26; MCL1 BIM primary: 32; eLon inh: 1

How did COCCN1CCn2c(nc3cc(NC(=O)NC4CCCCC4)ccc32)C1 do in these assays?
GLD-1 RNA inh: 5; BCLXL inh: 33*; MCL1 BIM primary: 35; eLon inh: -14

What do the screens show for `CC(C)Cc1nnc(NC(=O)C2CCN(C(=O)c3ccc(F)cc3)CC2)s1`?
MEX-5 binding: -4; GLD-1 RNA inh: 1; BCLXL inh: 4; MCL1 BIM primary: 3; eLon inh: -10

What do the screens show for `COc1ccc(NC(=O)c2sc(=O)n(Cc3ccc(F)c(Cl)c3)c2C)cc1OC`?
eLon inh: -2

What do the screens show for `O=[N+]([O-])/C(C(Cl)=C(Cl)Cl)=C(\Nc1ccc(F)cc1)n1cncn1`?
MEX-5 binding: 2; GLD-1 RNA inh: 7; BCLXL inh: 3; MCL1 BIM primary: 2

What do the screens show for `CCc1c(C(C)S(=O)(=O)c2ccccc2)[nH]c(=O)n1CC` (configuration not stated)?
MEX-5 binding: -1; GLD-1 RNA inh: 11; BCLXL inh: 2; MCL1 BIM primary: -5; eLon inh: 5
